Consider 14 compounds from ChEMBL document CHEMBL1961873, “Compounds: GSK PKIS; Assays: Nanosyn kinase panel” (2012).

Test [1] has as its target Mast/stem cell growth factor receptor Kit (Homo sapiens) (UniProt P10721). The note with it: at 1 µM.
The test system of test [2] is Mast/stem cell growth factor receptor Kit (Homo sapiens), P10721 [D816V]. The note with it: at 0.1 µM.
Test [3] shares this test system. The note with it: at 1 µM.
In test [4] the test system is Mast/stem cell growth factor receptor Kit (Homo sapiens), P10721 [T670I]. Conditions: at 0.1 µM.
Test [5] shares this test system. Conditions: at 1 µM.
Test [6] relates to Mast/stem cell growth factor receptor Kit (Homo sapiens), P10721 [V560G]. Conditions: at 0.1 µM.
Test [7] has the same test system. Conditions: at 1 µM.
Test [8] concerns the target Tyrosine-protein kinase Lck (Homo sapiens) (UniProt P06239). The note with it: at 0.1 µM.
For test [9] the target is unchanged. Conditions: at 1 µM.
The target in test [10] is Leukocyte tyrosine kinase receptor (Homo sapiens) (UniProt P29376). Conditions: at 0.1 µM.
Chain of Leukocyte tyrosine kinase receptor (Homo sapiens) (P29376 whole entry): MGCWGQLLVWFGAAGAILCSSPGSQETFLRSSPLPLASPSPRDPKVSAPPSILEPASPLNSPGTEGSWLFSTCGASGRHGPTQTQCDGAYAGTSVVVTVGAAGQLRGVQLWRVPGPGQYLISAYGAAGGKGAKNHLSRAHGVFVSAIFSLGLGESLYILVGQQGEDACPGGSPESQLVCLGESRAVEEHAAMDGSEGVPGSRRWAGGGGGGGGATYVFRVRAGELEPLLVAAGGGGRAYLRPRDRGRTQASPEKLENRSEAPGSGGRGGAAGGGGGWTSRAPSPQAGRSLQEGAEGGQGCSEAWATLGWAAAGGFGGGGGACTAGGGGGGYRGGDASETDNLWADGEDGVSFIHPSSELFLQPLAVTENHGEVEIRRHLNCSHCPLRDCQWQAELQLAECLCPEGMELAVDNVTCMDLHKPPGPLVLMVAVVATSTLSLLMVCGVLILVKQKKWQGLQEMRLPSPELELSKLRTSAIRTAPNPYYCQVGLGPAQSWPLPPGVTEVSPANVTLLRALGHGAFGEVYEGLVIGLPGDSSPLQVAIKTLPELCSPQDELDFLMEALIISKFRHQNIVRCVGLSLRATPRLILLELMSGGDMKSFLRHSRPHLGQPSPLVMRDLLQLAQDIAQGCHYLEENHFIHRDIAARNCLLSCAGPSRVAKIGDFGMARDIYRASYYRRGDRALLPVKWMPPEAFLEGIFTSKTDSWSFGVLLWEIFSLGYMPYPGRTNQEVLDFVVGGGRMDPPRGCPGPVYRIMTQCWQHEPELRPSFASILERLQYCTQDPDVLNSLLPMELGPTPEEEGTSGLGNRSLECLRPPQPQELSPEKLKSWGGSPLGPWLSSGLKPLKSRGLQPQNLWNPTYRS

Chain of Mast/stem cell growth factor receptor Kit (Homo sapiens), P10721 [D816V] (P10721 whole entry D816V): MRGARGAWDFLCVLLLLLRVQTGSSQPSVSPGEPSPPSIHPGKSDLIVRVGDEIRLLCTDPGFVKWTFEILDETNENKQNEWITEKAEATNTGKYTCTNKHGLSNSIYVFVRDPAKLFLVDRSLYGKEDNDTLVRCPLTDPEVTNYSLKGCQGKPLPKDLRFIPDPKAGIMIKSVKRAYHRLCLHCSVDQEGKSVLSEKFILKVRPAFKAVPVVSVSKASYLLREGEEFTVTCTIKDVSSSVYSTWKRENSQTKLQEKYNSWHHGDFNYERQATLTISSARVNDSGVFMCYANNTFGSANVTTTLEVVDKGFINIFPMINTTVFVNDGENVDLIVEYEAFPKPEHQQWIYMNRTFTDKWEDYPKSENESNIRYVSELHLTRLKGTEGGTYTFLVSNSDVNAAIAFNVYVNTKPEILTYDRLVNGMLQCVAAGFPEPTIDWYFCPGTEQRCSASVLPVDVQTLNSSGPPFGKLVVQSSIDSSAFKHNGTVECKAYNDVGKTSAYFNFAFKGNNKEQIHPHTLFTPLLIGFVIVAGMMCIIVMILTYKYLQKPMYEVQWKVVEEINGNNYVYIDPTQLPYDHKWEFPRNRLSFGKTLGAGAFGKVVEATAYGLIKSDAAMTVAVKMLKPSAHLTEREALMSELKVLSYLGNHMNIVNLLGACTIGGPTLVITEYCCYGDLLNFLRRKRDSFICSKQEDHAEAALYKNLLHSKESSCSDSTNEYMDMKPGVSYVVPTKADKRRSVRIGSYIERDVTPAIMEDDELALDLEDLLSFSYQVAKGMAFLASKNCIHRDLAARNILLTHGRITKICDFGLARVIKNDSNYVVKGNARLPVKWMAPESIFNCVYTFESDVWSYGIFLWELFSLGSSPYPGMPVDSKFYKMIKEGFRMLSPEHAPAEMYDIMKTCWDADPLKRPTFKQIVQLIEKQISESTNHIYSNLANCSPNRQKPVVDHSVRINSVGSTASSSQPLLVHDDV
Chain of Tyrosine-protein kinase Lck (Homo sapiens) (P06239 2-509 limits assumed): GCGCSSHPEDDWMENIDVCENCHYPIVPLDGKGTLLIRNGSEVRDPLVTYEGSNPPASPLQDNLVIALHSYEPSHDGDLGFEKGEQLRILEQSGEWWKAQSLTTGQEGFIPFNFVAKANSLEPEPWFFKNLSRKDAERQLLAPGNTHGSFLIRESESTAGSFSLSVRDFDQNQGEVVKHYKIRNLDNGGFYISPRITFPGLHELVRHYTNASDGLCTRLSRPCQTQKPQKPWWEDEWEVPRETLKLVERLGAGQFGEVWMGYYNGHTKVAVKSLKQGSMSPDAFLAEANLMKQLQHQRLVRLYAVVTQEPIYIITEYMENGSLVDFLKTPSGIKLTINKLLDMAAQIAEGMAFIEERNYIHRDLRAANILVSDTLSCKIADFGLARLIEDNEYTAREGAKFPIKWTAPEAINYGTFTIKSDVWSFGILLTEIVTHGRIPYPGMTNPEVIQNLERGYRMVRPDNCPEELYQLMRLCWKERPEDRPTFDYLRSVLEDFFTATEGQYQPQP
Chain of Mast/stem cell growth factor receptor Kit (Homo sapiens) (P10721 whole entry): as the sequence (P10721 whole entry D816V) above, with V816D counted along it
Chain of Mast/stem cell growth factor receptor Kit (Homo sapiens), P10721 [T670I] (P10721 whole entry T670I): as the sequence (P10721 whole entry D816V) above, with T670I, V816D counted along it
Chain of Mast/stem cell growth factor receptor Kit (Homo sapiens), P10721 [V560G] (P10721 whole entry V560G): as the sequence (P10721 whole entry D816V) above, with V560G, V816D counted along it

For `Cc1cc(-c2ccco2)cc(C)c1/C=C/c1cncc(-c2nn[nH]n2)c1`, the inhibition is 0.94% in [1]; -2.81% in test [2]; -2.99% in test [3]; 1.44% in [4]; 0.51% in [5]; 1.15% in test [6]. Besides, the inhibition in test [7] came out at 3.87%; in [8] it was 1.77%; in [9] it was 4.38%; in test [10] it was 1.51%.

For the compound `COc1cc(C=NNc2ncnc3c2cnn3Cc2ccccc2)ccc1O`, the inhibition was -1.55% in [1]; -5.85% in test [2]; 0.6% in test [3]; -3.69% in test [4]; -2.85% in [5]; 1.99% in test [6]. In addition, the inhibition in test [7] was 3.94%; in [8], 13.2%; in test [9], 14.2%; in test [10] it was -2.98%.

Take `NS(=O)(=O)c1ccc(-c2ccc3c(NC(=O)C4CC4)n[nH]c3c2)cc1`: the inhibition in test [1] amounted to 1.91%; in test [2] it was 3.57%; in test [3], 0.9%; in test [4], 4.28%; in test [5], 4.13%; in test [6], 2.1%. Moreover, the inhibition is -1.99% in [7], 2.8% in [8], 4.43% in test [9] and 1.17% in [10].

In the case of `CCn1c(-c2nonc2N)nc2c(C#CCN)ncc(OCCCN)c21`, the inhibition in test [1] is 3.33%; in [2], -3.56%; in test [3] it was 3.48%; in test [4], -1.86%; in test [5], 2.2%; in [6], 1.17%. Further, the inhibition in [7] is 2.93%; in test [8], 1.94%; in test [9], 0.46%; in [10] it was -1.04%.

Take `Fc1ccc(-c2ncn(C3CCNCC3)c2-c2ccnc(Oc3ccccc3)n2)cc1`: the inhibition in test [1] worked out at 1.46%; in [2], 0.53%; in test [3], 4.38%; in test [4], 0.68%; in test [5], 2.08%; in [6], 3.13%. Moreover, the inhibition in [7] is 1.77%; in [8], -2.11%; in test [9], -2.53%; in [10], 0.54%.

For `CCn1c(-c2nonc2N)nc2c(C#CC(C)(C)O)nc(O[C@@H](CN)c3ccccc3)cc21`, the inhibition in [1] is 2.69%; in test [2], 0.72%; in [3], 34.2%; in test [4] it was -0.51%; in [5], 10.4%; in test [6] it was 3.42%. In addition, the inhibition in [7] is 3.54%; in test [8] it was 0.41%; in test [9], 4.58%; in test [10] it was 35.4%.

Turning to `CCn1c(-c2nonc2N)nc2c(C#CC(C)(C)O)ncc(OC[C@@H]3CCCN3)c21`, the inhibition in test [1] is -2.57%; in test [2] it was -1.62%; in [3], 4.32%; in test [4], -1.38%; in test [5], 1.32%; in test [6] it was 0.39%. Further, the inhibition in [7] is -1.89%; in [8], 1.21%; in test [9] it was 3.66%; in test [10], 0.71%.

Consider `NS(=O)(=O)c1ccc(N/C=C2\C(=O)Nc3ccc4ncsc4c32)cc1`, for which the inhibition in [1] was determined as 90%; in [2], 0.89%; in [3], 14.5%; in test [4] it was 12.1%; in test [5] it was 58.9%; in test [6], 0.83%. The inhibition came to 20.2% in test [7], 4.26% in [8], 13.2% in test [9] and 5.19% in test [10].

For `COc1cccc(COc2cc(-n3cnc4ccccc43)sc2C(N)=O)c1`, the inhibition in test [1] is -3.97%; in test [2], -0.07%; in [3] it was -0.97%; in [4], -0.12%; in [5] it was -0.76%; in test [6], -2.2%. In addition, the inhibition is -2.16% in test [7], 0.12% in test [8], -0.7% in [9] and 0.36% in [10].

As for `COc1cccc(-n2ncc3c(N/N=C/c4ccncc4)ncnc32)c1`, the inhibition in [1] was determined as 57.2%; in test [2], 2.45%; in test [3], 12.7%; in test [4], 9.47%; in test [5] it was 46.9%; in [6], 0.93%. Further, the inhibition is 10.7% in [7], 41.1% in test [8], 84% in [9] and 4.93% in test [10].

With `NC(=O)c1sc(-n2cnc3cc(C(F)(F)F)ccc32)cc1OCc1ccccc1Br`, the inhibition in [1] is 1.77%; in [2], -1.89%; in test [3] it was -0.03%; in test [4] it was 0.92%; in [5], 0.92%; in test [6], 0.44%. The inhibition in test [7] was -1.3%; in [8], 1.84%; in [9], 4.62%; in test [10], 1.94%.

Consider `COc1cc2c(cc1Nc1nc(Nc3ccsc3C(N)=O)c3cc[nH]c3n1)N(C(=O)CN(C)C)CCC2`, for which the inhibition in test [2] is 0.61%; in test [3] it was 2.53%; in test [4] it was -0.99%; in [5], 3.92%; in [6], 1.1%; in [7], 8.54%. Besides, the inhibition in [8] is 2.58%; in [9], 6.92%; in test [10], 93.8%.

In the case of `Nc1nonc1-c1nc2cnccc2n1C1CCCCC1`, the inhibition in test [1] is 20.6%; in [2] it was -4.78%; in [3], -1.9%; in test [4], -2.27%; in test [5] it was 13.3%; in [6], 1.39%. Also, the inhibition is 3.23% in test [7], -0.24% in test [8], 0.51% in test [9] and -0.53% in test [10].

Turning to `CCn1c(-c2nonc2N)nc2c(C#CC(C)(C)O)ncc(OCC3CCNCC3)c21`, the inhibition was 8.48% in test [1]; 3.82% in test [2]; 5.6% in test [3]; 1.76% in [4]; 4.21% in [5]; 3.17% in test [6]. Further, the inhibition was 3.26% in test [7], -3.71% in test [8], -1.12% in test [9] and 2.4% in test [10].
